# Results: PubChem BioAssay AID920 (The Scripps Research Institute Molecular Screening Center, 2007)
# About 700 (0.35%) of roughly 200,000 compounds were called active. What follows is part of a selection rich in actives, with near analogues and random picks from the rest. Unmarked numbers belong to inactive results.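 Rule for the calls: active = inhibition above a set limit, the mean inhibition across all tested compounds plus 3 SD (cut at about 34% in these data); inactive = the rest.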
# Experiment: STAT1 signaling inhibitors, primary screen, cell-based, HTS, luciferase reporter (AID 920);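 note: 0% = IFN-gamma with DMSO and 100% = IFN-gamma with 300 µM nifuroxazide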
# Details: NIH 3T3 STAT1-luciferase reporter, IFN-gamma, luminescence; at 5.5 µM; active compounds read high
row,Structure (SMILES),inhibition
1,COc1ccc(CC(=O)Nc2cc(S(=O)(=O)N3CCCCC3)ccc2N2CCN(C)CC2)cc1,1.82%
2,CCc1ccc(NC(=O)Nc2ccncc2)cc1,-10.4%
3,CCc1nnc(NC(=O)CCCSc2nc3ccccc3[nH]2)s1,20.4%
4,Brc1ccc2nc(N3CCCC3)sc2c1,-39.3%
5,Cc1ccc(Oc2ccc(N)cc2)cc1,-19.6%
6,CCN(C(=O)c1ccc(Br)cc1)c1ccccc1,12.3%
7,CCOC(=O)N1CCN(C(=O)CSc2nnc(-c3c[nH]c4ccccc34)n2CCOC)CC1,37.2% (active)
8,O=C1CC(c2c(F)cccc2Cl)C(n2cncn2)C(O)=C1C1NCCc2ccccc21 (stereo unspecified),-3.15%
9,O=c1cnnc(Nc2ccccc2F)[nH]1,-3.73%
10,CCc1ccc2c(c1)C(c1ccc([N+](=O)[O-])cc1)=NNC(c1ccccc1)=N2,5.38%
11,Cc1ccc(NC(=S)N2CCN(c3ncccn3)CC2)cc1C,0.8%
12,CCc1ccc2oc(-c3ccc(N)cc3)nc2c1,34.5% (active)
13,Cc1cccc(OCCNC(=S)NC(=O)c2cccnc2)c1,-6.17%
14,CC(C)Cn1c(N)c(C(=O)NCc2cccs2)c2nc3ccccc3nc21,-2.91%
15,Cc1cccc(NC(=O)c2ccc3ccccc3n2)n1,-31.6%
16,Cc1cccc(C(=O)Nc2ccc3c(c2)C(=O)N(CC(C)C)C3=O)c1,-24.8%
17,CCCCCC(=O)Nc1ccc2oc(-c3ccncc3)nc2c1,-3.9%
18,CCOC(=O)C1(CCOc2ccccc2)CCN(C(=O)c2cncs2)CC1,-0.02%
19,N/C(=N\OC(=O)Cc1ccccc1[N+](=O)[O-])c1ccc(Br)cc1,0.32%
20,CCOc1ccc(OCc2cccc(C(=O)N(CC)CC)c2)cc1,61% (active)
21,Cc1ccc2[nH]cc(CCCN3C(=O)c4ccccc4C3=O)c2c1,0.21%
22,COc1ccc(C(=O)Nc2ccc3c(c2)OCO3)cc1OC,-0.74%
23,COc1ccc(C2CC(c3cccs3)=NN2c2ccc(F)cc2)cc1OC (stereo unspecified),-5.19%
24,COc1cc(C)c(Cl)cc1S(=O)(=O)n1ccnc1,7.39%

row,Structure (SMILES),inhibition
1,O=C(O)c1cccc(NC(=S)N/N=C/c2c[nH]c3ccccc23)c1,58% (active)
2,CCOC(=O)N1CCN(C(=O)C2CCN(c3ncnc4c3sc3cccc(F)c34)CC2)CC1,37.1% (active)
3,Cc1nc(CN2CCN(C(=O)CCc3nnc(Cc4c[nH]c5ccccc45)o3)CC2)cs1,0.65%
4,Cc1ccc(-c2cn3cc(C)ccc3n2)cc1,94.3% (active)
5,NC(N)=NCCCc1cn(CC(=O)N2CCNCC2)nn1,3.04%
6,Cc1cc([N+](=O)[O-])nn1Cc1ccc(F)cc1,6.91%
7,CCC(C)NC(=O)c1c(N)n(/N=C/c2cccs2)c2nc3ccccc3nc12 (stereo unspecified),39.4% (active)
8,Cc1ccc(CN2C(=O)N/C(=C/c3cc(C)n(-c4ccccn4)c3C)C2=O)cc1,-13.2%
9,Cc1nn(C)c(C)c1CN(C(=O)CCc1nnc(Cc2c[nH]c3ccccc23)o1)C(C)C,-1.77%
10,O=C(O)CSc1nnc(-c2ccc3c(c2)OCO3)n1-c1ccccc1,-5.92%
11,Cc1ccc(C(C[N+](=O)[O-])c2c(C)cc3ccccn23)cc1 (stereo unspecified),10.7%
12,O=c1c2ccccc2nc2n1C1(CCCCC1)Cc1ccccc1-2,-5.21%
13,Cc1cc(O)c(NC(=O)c2ccc(C)c([N+](=O)[O-])c2)cc1C,-3.86%
14,CCOC(=O)C1CCN(c2ncnc3c2oc2ccc(Br)cc23)CC1,-3.28%
15,CCN(/N=C/c1ccccc1)c1cc(=O)n(C)c(=O)[nH]1,1.47%
16,COC(=O)C1=CN(Cc2ccc(OC)c(OC)c2)C=C(C(=O)OC)C1c1cccs1,59.2% (active)
17,Cc1ccc(C)c(-n2nnnc2SCC(=O)c2c(N)n(C)c(=O)n(C)c2=O)c1,-0.37%
18,Cn1cc([N+](=O)[O-])c(C(=O)Nc2ccc3c(c2)OCCO3)n1,48.8% (active)
19,C=CCn1c(C)cc(C2=NNC(=NCC)SC2)c1C,94.7% (active)
20,O=c1cc(CSc2ccc(Cl)cc2)nc(N2CCOCC2)[nH]1,2.61%
21,O=C1c2ccccc2NC(c2ccccn2)N1NS(=O)(=O)c1ccccc1 (stereo unspecified),-5.92%
22,CS(=O)(=O)N(Cc1ccccc1)c1ccc(C(=O)NN=C2CCCCCC2)cc1,6.58%
23,O=C(C1=C[C@H](c2coc3ccccc3c2=O)C[C@H](OCc2ccc(CO)cc2)O1)N1CCN(Cc2ccccc2)CC1,7.51%
24,CC(=O)c1ccc(-c2nnc(CCC(=O)N(C)Cc3cnc4ccccn34)o2)s1,0.17%

row,Structure (SMILES),inhibition
1,CC1CC(C)(C)NC(=S)N1CCC(=O)N1CCN(Cc2ccccc2)CC1 (stereo unspecified),-1.54%
2,Cc1ccc(N(C(=O)Cc2cccs2)C2C=CS(=O)(=O)C2)cc1Cl (stereo unspecified),0.68%
3,CN(CC(=O)Nc1cccc(F)c1)CC(=O)Nc1cccc([N+](=O)[O-])c1,9.08%
4,Cc1noc(C)c1/C=N/Nc1ccc2ccccc2n1,-64.7%
5,CCCNC(=O)c1c(N)n(-c2ccc(S(N)(=O)=O)cc2)c2nc3ccccc3nc12,-1.16%
6,Nc1ccc(OCC(O)C[n+]2ccc(CCS(=O)(=O)[O-])cc2)cc1 (stereo unspecified),0.06%
7,O=c1oc2ccccc2cc1-c1cn(-c2ccccc2)c(=S)[nH]1,76.9% (active)
8,COc1cc(SC)ccc1C(=O)Nc1cc(C)ccn1,-2.53%
9,Cc1ccc(CN(C)CC(=O)Nc2cccc([N+](=O)[O-])c2)o1,8.85%
10,O=C(COc1ccccc1)Nc1ccc(N2CCN(C(=O)c3cccs3)CC2)cc1,-5.48%
11,CC[C@H]1CN2CCc3cc(OC)c(OC)cc3[C@@H]2C[C@@H]1C[C@H]1NCCc2cc(OC)c(OC)cc21,71.5% (active)
12,Brc1ccc(-c2csc(N/N=C/c3ccc4c(c3)OCO4)n2)cc1,-12.1%
13,CCCOc1cc(C)c(S(=O)(=O)n2nnc3ccccc32)cc1C,-0.4%
14,O=C(CC(O)(C(F)(F)F)C(F)(F)F)Nc1ccc(Cl)c(Cl)c1,48.3% (active)
15,CCCN1C(=O)C(Cc2nc3ccccc3c(=O)n2-c2ccccc2)c2cc(C)ccc21 (stereo unspecified),6.11%
16,CCNc1ccc(C(=O)OCC(=O)N2c3ccccc3NC(=O)C2(C)C)cc1[N+](=O)[O-],4.43%
17,NS(=O)(=O)c1cccc(NC(=O)CSc2nc3ccccc3n2-c2ccccc2)c1,55.1% (active)
18,Fc1ccc2[nH]c3c(N4CCSCC4)ncnc3c2c1,25.6%
19,C=CCn1c(CCc2ccc(OC(C)C)cc2)n[nH]c1=S,-6.91%
20,CC(=O)c1c(C)[nH]c(C(=O)OCC(=O)Nc2sc3c(c2C#N)CCCC3)c1C,-6.37%
21,CN1c2ccccc2-c2nc3ccccc3n2C1c1ccco1 (stereo unspecified),-3.93%
22,O=C(NCCCO)/C(=C\C=C\c1ccccc1)NC(=O)c1ccccc1Cl,3.7%
23,O=C(O)c1ccc(N/N=C/c2cn(-c3ccccc3)nc2-c2cccs2)cc1,-5.55%
24,Cn1c(NC(=O)c2ccc3c(c2)OCO3)cc(=O)n(C)c1=O,0.99%

row,Structure (SMILES),inhibition
1,COc1ccc(/C=N/NC(=O)c2ccccc2)cc1OS(=O)(=O)c1ccccc1,6.31%
2,CCOc1cc(NC(=O)c2ccccn2)c(OCC)cc1NC(=O)c1ccc(OC)cc1,3.8%
3,COc1cccc(-c2nc3cc(C)ccc3o2)c1,-6.24%
4,C#CCOCCOCCOCCNc1nc(N2CCN(C(=O)[C@H](C(C)C)n3cc(CCO)nn3)CC2)nc(N2CCN(C(=O)[C@H]([C@@H](C)CC)n3cc(CCCN=C(N)N)nn3)CC2)n1,-0.51%
5,Cc1ccc(-c2nc(-c3cccnc3)sc2CC(=O)Nc2ccc(C)c(Cl)c2)cc1,13.7%
6,Cc1nc2ccc(NC(=S)N3CCC(C)CC3)cc2nc1C,-19.9%
7,CCC(C)Sc1nnc(-c2c[nH]c3ccccc23)n1CCOC (stereo unspecified),3.54%
8,CCCOC1CCCN(Cc2cn(C)nc2-c2ccccc2F)C1 (stereo unspecified),-4.18%
9,CN(C)S(=O)(=O)c1cccc(NC(=S)N/N=C/C(=O)c2ccccc2)c1,-1.89%
10,COc1cc(SC)ccc1C(=O)Nc1nc(C)cs1,93.3% (active)
11,CCN(CC)C(=O)CN(c1cccc([N+](=O)[O-])c1)S(=O)(=O)c1ccccc1,3.4%
12,Cc1ccc(C(=O)Cn2cccn2)cc1,-6.86%
13,O=C(/C=C/c1ccccc1[N+](=O)[O-])NCC1CCCO1 (stereo unspecified),-5.46%
14,COc1ccc(C2c3c(C)nn(-c4ccccc4)c3NC(=O)N2c2ccccc2)cc1 (stereo unspecified),-3.45%
15,c1c2c(cc3sc(N4CCCCC4)nc13)OCCO2,47.8% (active)
16,COc1ccc(N2CCN(C(=O)c3ccc4c(Cl)c5c(nc4c3)CCCC5)CC2)cc1,1.44%
17,CCOc1ccc2c(c1)C(c1ccc(C)cc1)=NNC(c1ccc(C)cc1)=N2,-36.9%
18,O=C(Nc1ccc2c(c1)OCCO2)c1cnccn1,-23.3%
19,Cc1cccc(N2CCN(c3ccc(NC(=O)/C=C\C(=O)O)cc3)CC2)c1,1.29%
20,CCCCOC(=O)CCCc1ccc([N+](=O)[O-])cc1[N+](=O)[O-],6.62%
21,CN(c1ccc2nc3ccccc3c(=O)n2n1)C1CCCCC1,90.1% (active)
22,CCOc1ccc(NC(=O)CSc2ncnc3c2sc2ccccc23)cc1,1.83%
23,CCOC(=O)C(C)Sc1nc2ccccc2c(=O)n1CC1CCCCC1 (stereo unspecified),2.46%
24,Cn1cc([N+](=O)[O-])c(C(=O)Nc2cnn(Cc3ccc(F)cc3)c2)n1,20.5%
